# The campaign covered roughly 43,000 compounds. About 200 (0.47%) were called active. About 12% were inconclusive and are not listed. This excerpt belongs to a sample that is enriched for actives. Values without a mark were called inactive. Calls come from the whole dose curve; as a rule, active = well fitted cell-killing curve with a large enough effect; inconclusive = small, poorly fitted or top-dose-only effect, or effect the other way; inactive = flat fitted curve, though single readings scatter.
# Experiment: Cell viability qHTS assay in S16 Pmp22-F2sN cells; note: nearly all actives have a fitted effect of over 65% in size
# Conditions: S16 Pmp22-F2sN Schwann cells (luciferase reporters placed in the Pmp22 gene) viability, CellTiter-Glo, 24 h; series mostly up to 57.5 µM; activity change, negative = cytotoxicity: at the top concentration
# From the text: Assay Provider: Jim Inglese Ph.D. National Center for Advancing Translational Science, National Institutes of Health, Rockville, MD CMT is a heterogeneous group of neurological disorders that affect approximately 1 in 2,500 people. In particular, the most common form of CMT, CMT1A is genetically linked to the duplication of the PMP22 gene which leads to Schwann cell overexpression, thus manifesting itself as a typical case of dose-sensitive diseases. To identify small molecule compounds that can mediate the expression of PMP22 we developed a phenotypic assay screening strategy by utilizing genome editing techniques to construct Schwann cell lines containing novel reporter technology to monitor the transcriptional or translational regulation of PMP22. For high sensitivity we use a bioluminescent reporter system embedded in the 3' UTR of the PMP22 gene (S16(c9) Pmp22-F2sN) to identify compounds that inhibit gene expression. […] We can further discriminate the effect of all transcriptionally active molecules on PMP22 translation or stability with an assay that incorporates a short NLuc peptide (HiBiT) at the C-terminus of expressed PMP22 (S16(f8) PMP22-HiBiT) allowing alpha complementation and luminescence detection of membrane-associated PMP22 protein. These assays were screened against the NCATS Sytravon Library Collection. Miniaturization of these assays to 1536-well plate format for quantitative high throughput screening (qHTS) yielded rich data sets immediately from the qHTS assay (S16(c9) Pmp22-F2sN), when compared with data from a cell viability assay (Cell TiterGlo) to identify compounds that decreased the output signals through cellular toxicity to streamline the selection process of actives for subsequent characterization using the HiBiT assay (S16(f8) PMP22-HiBiT).
# Cell viability assay in S16 Pmp22-F2sN cells PROTOCOL TABLE (format as described by Inglese J, Shamu CE and Guy RK. 2007) SEQUENCE No. (e.g., 1, 2, 3, etc.); […] (e.g., Cells, Incubation, Reagent, etc.); VALUE and DESCRIPTION. 1. Cells. Add 500-1,000 cells in 4 uL in growth media (DMEM High Glucose, No Phenol Red media + 10% heat-inactivated FBS + 1% Pen/Strep supplemented media) per well into Greiner 1536-well white/solid bottom high base, TC-treated plates. 2. Compounds. Library compounds and controls added at 23nL per well, transferred by Pin Tool. 3. Incubation. Incubate plates at 37C, 5% CO2, 95% RH for 24 h. 4. Reagent. Add 3uL CellTiter-Glo per well of Greiner 1536-well plates. 5. Incubation. Incubate plates at room temperature for 15 min., protect from light. 6. Detector. FLuc luminescence measured using CCD-based camera (Viewlux). NOTES (numbers refer to Sequence numbers above; values are from representative experiments) 6. Luminescence Read: Clear filter; Exposure = 1 sec, Gain = High, Speed = Slow, Binning = 2X REFERENCES: 1. Inglese J, Shamu CE and Guy RK, Reporting data from high throughput screening of small molecule libraries, Nature Chemical Biology, 2007, 3(8): 438-441. doi.org/10.1038/nchembio0807-438 2. Yasgar A, Shinn P, Jadhav A, Auld DS, Michael S, Zheng W, Austin CP, Inglese J and Simeonov A, Compound Management for Quantitative High-Throughput Screening. J. Assoc. Lab. Auto., 2008, 13: 79-89. doi: 10.1016/j.jala.2007.12.004
# % is set by controls: 0 for no effect and ±100 for the full control effect; potency is the fitted concentration of half-maximal effect.
SMILES,"activity change, negative = cytotoxicity",Potency
CCOc1cc(C2C(C(=O)Nc3ccc(OC)cc3)=C(C)Nc3nc(SC)nn32)ccc1O (centres undefined),-26.7%,
Cc1ccccc1NC(=O)c1cc2c([nH]c1=O)CC(C)(C)CC2=O,10.8%,
CN(C(=O)CSc1nnc(NC(=O)Nc2ccccc2)s1)c1ccccc1,-10%,
COc1ccc(CC(=O)NCCc2sc3nc(-c4ccc(OC)cc4)nn3c2C)cc1,-14.4%,
Cc1cccc(N2CCN(C(=O)c3cnc(N4CCCC4)nc3C)CC2)c1C,-0.0488%,
CC(C)(C)c1ccc(S(=O)(=O)N2CCN(C(=O)c3cc(-c4ccc(Br)cc4)n[nH]3)CC2)cc1,2.31%,
COc1ccc(NC(=O)Cn2c(=O)cc(C)c3c(C)nn(-c4cccc(Cl)c4C)c32)cc1OC,-0.142%,
CCCCN(CC)CCCNC(=O)c1nn(C)c2c1CSc1ccccc1-2,-3.98%,
Cc1cccc(C)c1Nc1c(-c2ccccc2O)nc2ncccn12,-10.5%,
Cc1cccc(C(=O)N2c3nc(-c4ccco4)nn3C3(CCCCC3)[C@@H]3CCCC[C@@H]32)c1,3.56%,
COc1cc(OC)cc(C(=O)Nc2c(C(=O)Nc3ccc(F)cc3)oc3ccccc23)c1,-0.156%,
O=C(CCn1c(=O)c2ccccc2n(Cc2ccc(Cl)cc2)c1=O)NCc1ccc2c(c1)OCO2,16.4%,
Cc1cccc(NC(=O)CSc2nc3c([nH]c4ccccc43)c(=O)n2-c2cc(C)cc(C)c2)c1,7.62%,
COc1ccc(-c2nc(Cn3c(=O)cc(C)c4c(C)nn(-c5ccccc5)c43)c(C)o2)c(OC)c1,9.69%,
CC(=O)c1ccc(NC(=O)COc2ccccc2-c2nc(-c3ccccc3)no2)cc1,3.1%,
CN(CC(=O)Nc1ccccc1F)S(=O)(=O)c1ccc2c(c1)c(=O)n(C)c(=O)n2C,15.6%,
O=C(NCCCO)C(=O)Nc1c2c(nn1-c1ccc(F)cc1)CSC2,-15.3%,
COC(=O)c1ccccc1NC(=O)Cn1c(=O)n(-c2cccc(C(F)(F)F)c2)c(=O)c2c(C)c(C)sc21,0.489%,
CCN(Cc1ccccc1)S(=O)(=O)c1ccc2c(c1)CCCN2C(C)=O,-7.49%,
Cc1ccc(-c2nc(S(=O)(=O)c3ccc(C)cc3)c(N3CCCCCC3)o2)cc1,-18.3%,

SMILES,"activity change, negative = cytotoxicity",Potency
Cc1cccc(-n2ncc(C(=O)N3CCc4ccccc4C3)c2C2CCN(C(=O)OC(C)(C)C)CC2)c1,-9.84%,
COc1ccc(NC(=O)c2sc3nc(-c4cc5cccc(OC)c5oc4=O)[nH]c(=O)c3c2C)cc1,6.82%,
O=C(CN1CCN(Cc2ccc(Cl)cc2)C1=O)NCc1ccc(F)cc1,1.11%,
Cc1cc(F)ccc1NS(=O)(=O)c1ccc(-n2cccn2)cc1,-14.3%,
CCN(CCCNC(=O)Cn1ncc2c3ccccc3n(C)c2c1=O)Cc1ccccc1,3.84%,
CNC(=O)CN1C(=O)c2cccnc2Sc2ccccc21,0.0311%,
Cc1ccccc1C(=O)Nc1cc(C)c(O)c(-c2nc3ccccc3o2)c1,17%,
COc1cccc2cc(-c3nc(Cl)c4c5c(sc4n3)CC(C)CC5)c(=O)oc12 (centres undefined),6.33%,
O=C(NCC12CC3CC(CC(C3)C1)C2)c1cc2nc(-c3ccccc3)cc(C(F)(F)F)n2n1,14.3%,
COc1ccc(CN2CCc3nc(Nc4ccccc4)ncc3C2)c(OC)c1OC,-0.963%,
CC1=C(C(=O)Nc2ccccc2)C(c2ccc(C)cc2)n2nc(SCc3ccccc3C)nc2N1 (centres undefined),3.66%,
COc1ccccc1C(=O)Nc1c(C(=O)Nc2ccc(C)cc2)oc2ccccc12,8.02%,
Cc1ccsc1CN(C(=O)c1oc2ccc(Br)cc2c1C)C1CCS(=O)(=O)C1 (centres undefined),-28.5%,
COc1ccc(CCNC(=O)CCCn2c(=O)c3ccccc3n(Cc3ccc(C)cc3)c2=O)cc1OC,15.9%,
CCNS(=O)(=O)c1ccc(NC(=O)CSc2nc(-c3ccco3)cc(C(F)(F)F)n2)cc1,-17.6%,
Cn1c(=O)[nH]c(=O)c2c1nc(NCCc1ccccc1)n2Cc1ccc(F)cc1,-27.5%,
COc1ccccc1CNC(=O)c1ccc(CS(=O)c2ccccc2Cl)o1 (centres undefined),-6.85%,
COc1ccc(Cl)cc1NC(=O)CCn1c(=O)c2cccn2c2ccccc21,8.71%,
COc1cc(OC)c(NC(=O)c2cc(S(=O)(=O)N3CCCC3)cn2C)cc1Cl,1.12%,
O=C(CCc1nc(CN2CCN(S(=O)(=O)c3ccc(Br)cc3)CC2)no1)N1CCCCC1,-20.1%,

SMILES,"activity change, negative = cytotoxicity",Potency
Cc1ccc(CSc2oc(-c3cccs3)nc2S(=O)(=O)c2ccc(C)cc2)cc1,17.9%,
COc1ccc(CCNc2nc3c(-c4cccc(F)c4)nnn3c3ccccc23)cc1OC,-1.72%,
O=C(CC1C(=O)N(c2ccccc2)C(=O)N1CCc1cccs1)Nc1ccc(F)cc1 (centres undefined),-17.5%,
COc1ccccc1NC(=O)c1sc2nc(C)c(C(=O)Nc3ccc(Cl)cc3)c(-c3ccc(Br)cc3)c2c1N,,14.1 µM (active)
COc1ccc(S(=O)(=O)n2nc(C)c(S(=O)(=O)N3CCCCCC3)c2C)cc1,-8.85%,
CCOc1ccc(NC(=O)Cn2cc(C(=O)c3ccc(C)cc3)c(=O)c3cc4c(cc32)OCCO4)cc1,-0.757%,
Cc1c(Cl)cccc1NC(=O)CCS(=O)(=O)c1ccc2c(c1)oc(=O)n2C,-29%,
COc1cccc(C(=O)NCc2ccc3c(c2)CCN3C(=O)c2ccncc2)c1,-2.11%,
CCOC(=O)c1ccc(NC(=O)Cn2cc(S(=O)(=O)Cc3ccccc3F)c3ccccc32)cc1,12.9%,
CCOc1ccc(CNC(=O)c2cc(-c3ccc(Cl)s3)nc3ccccc23)cc1,8.53%,
CCC(=O)N1CCc2cc(S(=O)(=O)NC(C(=O)Nc3ccc(C(C)=O)cc3)C(C)C)ccc21 (centres undefined),1.35%,
O=C(CSc1oc(-c2ccc(F)cc2)nc1S(=O)(=O)c1ccc(Br)cc1)NC1CCCCC1,2.8%,
CCC(=O)N1CCc2cc(CNS(=O)(=O)c3ccc(Br)s3)ccc21,-3.99%,
COc1cccc(CNC(=O)c2ccc3c(c2)N(Cc2ccc(C(F)(F)F)cc2)C(=O)c2ccccc2S3)c1OC,-5.25%,
CCOc1ccc(NC(=O)CCC(=O)N2CC(C)Oc3ccc(C)cc32)cc1 (centres undefined),6.01%,
O=C(NCCS(=O)(=O)N1CCN(c2ccc(F)cc2)CC1)c1ccccc1Br,-9.89%,
COc1ccc(-c2onc(C)c2C)cc1S(=O)(=O)NCc1cccs1,-12.4%,
CC(C)(C)OC(=O)N1CCC(c2c(C(=O)NCCc3ccsc3)cnn2-c2ccc(F)cc2F)CC1,-27.8%,
Cc1c(NS(=O)(=O)c2ccc(Cl)cc2)c(=O)n(-c2ccccc2)n1C,3.6%,

# — PubChem BioAssay AID1508642 (National Center for Advancing Translational Sciences (NCATS), 2021)
